Assay results published in PubChem BioAssay (NCATS).
Inconclusive results are not listed. Activity calls are given as the source filed them. Calls follow the shape of the dose curve; as a rule, active = well fitted curve in the direction sought with a large enough effect; inconclusive = small, poorly fitted or top-dose-only effect, or another doubt; inactive = no such curve, though single readings can be large; an effect the other way counts as inactive or inconclusive.

What was measured:
[1] = qHTS of pediatric cancer cell lines to identify multiple opportunities for drug repurposing: Primary screen for TC32 cells (AID 1347089); settings: TC32 Ewing sarcoma viability, CellTiter-Glo luminescence, 48 h; series mostly up to 45.8 µM; also: nearly all actives have a fitted effect of over 60% in size
Summary of the method: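 Measured quantity: luminescence from CellTiter-Glo, reflecting metabolically active TC32 cells following 48 h of compound. Curves came straight from multi-point titrations, with 8 or 11 points in primary and 11 in confirmatory screening.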

[2] = qHTS of pediatric cancer cell lines to identify multiple opportunities for drug repurposing: Primary screen for DAOY cells (AID 1347090); settings: DAOY medulloblastoma viability, CellTiter-Glo luminescence, 48 h; series mostly up to 46 µM; also: nearly all actives have a fitted effect of over 55% in size
Summary of the method: (§1)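 Viability measured as metabolically active cells via CellTiter-Glo luminescence following 48 hours of compound exposure, 11-point dilutions in confirmatory testing. 500-1,000 cells/well plated 5 hours before dosing; controls were DMSO and 2.3 µM bortezomib.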

[3] = qHTS of pediatric cancer cell lines to identify multiple opportunities for drug repurposing: Primary screen for SJ-GBM2 cells (AID 1347091); settings: SJ-GBM2 viability, CellTiter-Glo luminescence, 48 h; series mostly up to 46 µM
Summary of the method: as §1

[4] = qHTS of pediatric cancer cell lines to identify multiple opportunities for drug repurposing: Primary screen for A673 cells (AID 1347092); settings: A673 Ewing sarcoma viability, CellTiter-Glo ATP luminescence, 48 h; series mostly up to 46 µM; also: nearly all actives have a fitted effect of over 45% in size
Summary of the method: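 Cells are plated, rested 5 h, dosed by pintool, incubated 48 h, then lysed with CellTiter-Glo and read by luminescence. DMSO is the neutral control; bortezomib at 2.3 uM final is the positive control.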

[5] = NS1 protein of Zika virus - qHTS assay to identify small molecule inhibitors in human HEK 293 cells (AID 1347053); settings: HEK293 ZIKV MR766 infection, NS1 TR-FRET, 24 h; series mostly up to 46.1 µM; also: nearly all actives have a fitted effect of over 55% in size
Summary of the method: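 HEK 293 cells pretreated with compound for 1 h, then infected with ZIKV MR766 (MOI 0.5) for 24 h at 37 C. NS1 detected by TR-FRET with two anti-NS1 antibodies; normalized to uninfected (0%) and infected (100%) wells.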

[6] = qHTS of pediatric cancer cell lines to identify multiple opportunities for drug repurposing: Primary screen for SK-N-MC cells (AID 1347093); settings: SK-N-MC viability, CellTiter-Glo luminescence, 48 h; series mostly up to 46 µM
Summary of the method: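 Metabolically active cells were quantified by ATP-dependent luminescence (CellTiter-Glo, 15 min at room temperature) following 48 h treatment. Cells had been plated at 500-1,000 per well and settled for 5 h beforehand.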
Potency is read from the fitted curve at half-maximal effect.

Row | SMILES | Potency [1] | Potency [2] | Potency [3] | Potency [4] | Potency [5] | Potency [6]
1 | CCCNS(=O)(=O)Nc1ncnc(OCCOc2ncc(Br)cn2)c1-c1ccc(Br)cc1 | inactive | inactive | inactive | inactive |  | 
2 | N#Cc1c(C2CCNCC2)cc(-c2c(O)cccc2OCC2CC2)nc1N |  |  |  | 18700 nM (active) | inactive | 1050 nM (active)
3 | Cc1cnc(NC(=O)Nc2cc(Br)c(C)cc2OC[C@@H]2CNCCO2)cn1 |  |  | 1180 nM (active) |  | 6620 nM (active) | 
4 | CC(=O)O[C@]1(C(C)=O)CC[C@H]2[C@@H]3C=C(C)C4=CC(=O)CC[C@]4(C)[C@@H]3CC[C@@]21C |  |  | 14800 nM (active) | 2350 nM (active) | inactive | 2090 nM (active)
5 | Oc1ccc(-c2ccc(-c3cc(Nc4cccc(CNC5CC5)c4)n[nH]3)cc2)c(O)c1 |  |  | 1480 nM (active) | 935 nM (active) | 1180 nM (active) | 372 nM (active)
6 | COc1cc(C)c(Sc2cnc(NC(=O)c3ccc(CNC(C)C(C)(C)C)cc3)s2)cc1C(=O)N1CCN(C(C)=O)CC1 (configuration not stated) | 20800 nM (active) | 18700 nM (active) | 4690 nM (active) | 2350 nM (active) |  | 2090 nM (active)
7 | CC(C)(C)c1nc2c3cc[nH]c(=O)c3c3cc(F)ccc3c2[nH]1 |  |  |  |  | inactive | 1180 nM (active)
8 | Cn1cc(CNCC2CCN(c3ncc(C(=O)NO)cn3)CC2)c2ccccc21 | 415 nM (active) | 235 nM (active) | 74.3 nM (active) | 74.3 nM (active) |  | 66.2 nM (active)
9 | CCCCCCCCc1ccc(CCC(N)(CO)CO)cc1 |  |  | 14800 nM (active) | 4690 nM (active) | 9350 nM (active) | 1870 nM (active)
10 | COC(=O)C1C2CC3c4[nH]c5cc(OC)ccc5c4CCN3CC2CC(OC(=O)c2cc(OC)c(OC)c(OC)c2)C1OC (configuration not stated) |  |  |  |  | inactive | 3720 nM (active)
11 | c1ccc2c(Oc3nc(Nc4ccc(N5CCOCC5)cc4)c4ncn(C5CCCCC5)c4n3)cccc2c1 |  |  |  |  | inactive | 11800 nM (active)
12 | Nc1nc(=O)n([C@H]2C[C@H](O)[C@@H](CO)O2)cc1F | 829 nM (active) | inactive | inactive |  |  | 
13 | O=C(C=CC=Cc1ccc2c(c1)OCO2)N1CCCCC1 | inactive | inactive | inactive | inactive |  | inactive
14 | CC(=O)N[C@@H]1[C@H](O[C@@H]2c3ccc(c(Cl)c3)Oc3cc4cc(c3O[C@H]3O[C@H](CO)[C@@H](O)[C@H](O)[C@H]3NC(=O)CCCCCCCC(C)C)Oc3ccc(cc3Cl)C[C@H]3NC(=O)[C@H](N)c5ccc(O)c(c5)Oc5cc(O)cc(c5)[C@H](NC3=O)C(=O)N[C@H]4C(=O)N[C@H]3C(=O)N[C@@H]2C(=O)N[C@@H](C(=O)O)c2cc(O)cc(O[C@H]4O[C@H](CO)[C@@H](O)[C@H](O)[C@H]4O)c2-c2cc3ccc2O)O[C@H](CO)[C@@H](O)[C@@H]1O | inactive | inactive | inactive | inactive |  | inactive
15 | CNC(=O)c1ccc(Nc2cc(Nc3ccccc3S(=O)(=O)C(C)C)c3cc[nH]c3n2)nc1 | 2620 nM (active) | 14800 nM (active) | 1050 nM (active) | 2350 nM (active) |  | 743 nM (active)
16 | C[C@H](NCc1ccc(OCc2cccc(F)c2)cc1)C(N)=O |  |  | 10500 nM (active) | 5900 nM (active) | 23500 nM (active) | 2640 nM (active)
17 | CCN(CC)Cc1ccc2cc(COC(=O)Nc3ccc(C(=O)NO)cc3)ccc2c1 | 5870 nM (active) | 2960 nM (active) | 743 nM (active) | 1480 nM (active) |  | 833 nM (active)

Row | SMILES | Potency [1] | Potency [2] | Potency [3] | Potency [4] | Potency [5] | Potency [6]
18 | CC(C)N1[N]C(=C2C=c3cc(O)ccc3=N2)c2c(N)ncnc21 |  |  | 93.5 nM (active) | 1480 nM (active) | 4690 nM (active) | 148 nM (active)
19 | FC(F)c1nc2ccccc2n1-c1nc(N2CCOCC2)nc(N2CCOCC2)n1 |  |  | 74.3 nM (active) | 1180 nM (active) | 1870 nM (active) | 
20 | CC(O)(C#Cc1ccc2c(c1)N(c1nc(N)ncc1Cl)CC2)c1nccs1 (configuration not stated) | inactive | 7430 nM (active) | 13200 nM (active) | 5900 nM (active) |  | 
21 | O=C(NCc1ccccc1)[C@H](Cc1ccccc1)NC(=O)[C@@H]1O[C@@H]1C(=O)NCCc1ccc(O)cc1 |  |  |  | 1180 nM (active) | inactive | 23500 nM (active)
22 | c1cc(CN2CCCNCCNCCCNCC2)ccc1CN1CCCNCCNCCCNCC1 | inactive | inactive | inactive | inactive |  | 
23 | CCN(CC)CCNC(=O)c1c(C)[nH]c(C=C2C(=O)Nc3ccc(F)cc32)c1C | 12000 nM (active) | 42900 nM (active) | 34000 nM (active) | 5400 nM (active) |  | 1080 nM (active)
24 | CC(C)c1cnn2c(NCc3ccccc3)cc(NCCCCCCN)nc12 | inactive | 4690 nM (active) | 16600 nM (active) | 5900 nM (active) |  | 
25 | COc1ccc(C=Cc2cc(OC)c(OC)c(OC)c2)cc1NC(=O)[C@H](N)CO | 41.5 nM (active) | 9.3 nM (active) | 1 nM (active) | 9.3 nM (active) |  | 11.8 nM (active)
26 | COc1cc(C[C@@H](CO)[C@H](CO)Cc2ccc(O)c(OC)c2)ccc1O |  |  |  | 187 nM (active) | inactive | 209 nM (active)
27 | Cn1cnc(=N)c2[nH]cnc21 |  |  | 1480 nM (active) | 187 nM (active) | inactive | 83.3 nM (active)
28 | Nc1cccc2c1C(=O)N(C1CCC(=O)NC1=O)C2=O (configuration not stated) |  |  | inactive | inactive | inactive | inactive
29 | C#CCC(Cc1cnc2nc(N)nc(N)c2n1)c1ccc(C(=O)N[C@@H](CCC(=O)O)C(=O)O)cc1 (some centres not stated) |  |  | 118 nM (active) | 29.6 nM (active) | 132 nM (active) | 23.5 nM (active)
30 | COc1ccc(S(=O)(=O)Nc2cc(-c3c(O)ccc4ccccc34)c(O)c3ccccc23)cc1 |  |  | 18700 nM (active) | 7430 nM (active) | inactive | 3320 nM (active)
31 | Nc1nc(N)c2nc(-c3cccc(O)c3)c(-c3cccc(O)c3)nc2n1 | 18600 nM (active) | 7430 nM (active) | 8330 nM (active) | 2350 nM (active) |  | 1480 nM (active)
32 | C[C@@H]1[C@H](C)CC[C@]2(C(=O)O)CC[C@]3(C)C(=CC[C@@H]4[C@@]5(C)C[C@@H](O)[C@H](O)[C@@](C)(CO)[C@H]5CC[C@]43C)[C@@H]12 | inactive | inactive |  | inactive |  | 
33 | Cn1cc(-c2cnn3c(N)c(Br)c([C@H]4CCCNC4)nc23)cn1 |  |  | 235 nM (active) | 59 nM (active) | 833 nM (active) | 93.5 nM (active)
